# Several values for one entry are separate records, joined by “and”; a condition that tells them apart may be missing. Equal values may be shown once. Inconclusive results are not listed. A call without a number means that no potency is given here. More than one record can exist for a structure, and the calls need not agree. Activity calls are given as the source filed them. Calls follow the shape of the dose curve; as a rule, active = well fitted curve in the direction sought with a large enough effect; inconclusive = small, poorly fitted or top-dose-only effect, or another doubt; inactive = no such curve, though single readings can be large; an effect the other way counts as inactive or inconclusive. Non-standard residues stand in square brackets, D forms with d. Residues, ends and D or L forms follow the SMILES beside them. *: point of attachment. Sta = CC(C)C[C@H](N)[C@@H](O)CC(=O)O; Isovaleryl = CC(C)CC(=O)*
# Columns and labels:
# CRL-7250 = normal cell line; assay: Cytotoxic Profiling of Annotated Libraries Using Quantitative High-Throughput Screening (AID 1296008); settings: Five cell lines viability, CellTiter-Glo ATP luminescence, 48-72 h; max response: stronger effect = lower value; also: nearly all actives have a fitted effect of over 60% in size
# Method in brief: (§1)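 Compounds were pin-transferred onto cells and incubated 48 or 72 hr at 37 degree Celsius, 95% humidity. CellTiter-Glo was added, plates sat 10 min at room temperature, then ATP-coupled luminescence was imaged as the viability read-out.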
# HEK293 = assay: as above; settings: Five cell lines viability, CellTiter-Glo ATP luminescence, 48-72 h; max response: stronger effect = lower value
# Method in brief: as §1
# HaCat [1] = assay: as above; settings: Five cell lines viability, CellTiter-Glo ATP luminescence, 48-72 h; max response: stronger effect = lower value
# Method in brief: as §1
# NIH3T3 [2] = assay: as above; settings: Five cell lines viability, CellTiter-Glo ATP luminescence, 48-72 h; max response: stronger effect = lower value
# Method in brief: as §1
# MCC-13 = assay: qHTS assay to identify novel small-molecules to repurpose for Merkel cell carcinoma treatment (AID 1296009); settings: MCC and control cell lines, CellTiter-Glo viability, 72 h; series mostly up to 46 µM; also: nearly all actives have a fitted effect of over 60% in size
# Method in brief: (§2)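 Viability readout: ATP luminescence (CellTiter-Glo) after 72 hr drug exposure at 37 degree celsius. Dose-response format was 8 points for NPC and 11 points for MIPE; data normalized to in-plate controls.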
# MCC-26 = assay: as above; settings: MCC and control cell lines, CellTiter-Glo viability, 72 h; series mostly up to 46 µM
# Method in brief: as §2
# MKL-1 = assay: as above; settings: MCC and control cell lines, CellTiter-Glo viability, 72 h; series mostly up to 46 µM
# Method in brief: as §2
# MKL-2 = assay: as above; settings: MCC and control cell lines, CellTiter-Glo viability, 72 h; series mostly up to 46 µM
# Method in brief: as §2
# UISO = assay: as above; settings: MCC and control cell lines, CellTiter-Glo viability, 72 h; series mostly up to 46 µM
# Method in brief: as §2
# WaGa = assay: as above; settings: MCC and control cell lines, CellTiter-Glo viability, 72 h; series mostly up to 46 µM
# Method in brief: as §2
# C33A = assay: Primary qHTS to identify gynecologic anti-cancer compounds using libraries of approved drugs and bioactive compounds (AID 1345084); settings: Gynecologic cancer cell panel viability, ATPlite luminescence, 48 h; series mostly up to 57.5 µM; also: nearly all actives have a fitted effect of over 55% in size
# Method in brief: (§3)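 Five-point cytotoxicity, 48 h drug exposure at 37 C, 5% CO2, on cells seeded 16 h beforehand. ATP content read by ATPlite luminescence.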
# CAOV3 = assay: as above; settings: Gynecologic cancer cell panel viability, ATPlite luminescence, 48 h; series mostly up to 57.5 µM
# Method in brief: as §3
# TAB109 = assay: qHTS profiling for inhibitors of Plasmodium falciparum proliferation (AID 504749); also: nearly all actives have a fitted effect of over 60% in size; settings: P. falciparum in erythrocytes, SYBR Green DNA, 72 h; series mostly up to 28.7 µM
# Method in brief: (§4)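 Quantitative HTS: compounds pinned into medium, infected erythrocytes added (0.3% parasitemia, 2.5% hematocrit), 72 h culture at 37 C under 5% CO2. Saponin/Triton lysis with SYBR Green I, overnight RT, then fluorescence read.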
# TAB113 = assay: as above; settings: P. falciparum in erythrocytes, SYBR Green DNA, 72 h; series mostly up to 28.7 µM
# Method in brief: as §4
# TAB165 = assay: as above; settings: P. falciparum in erythrocytes, SYBR Green DNA, 72 h; series mostly up to 28.7 µM
# Method in brief: as §4
# W2 = assay: as above; settings: P. falciparum in erythrocytes, SYBR Green DNA, 72 h; series mostly up to 28.7 µM
# Method in brief: as §4
# KB-3-1 = assay: Cytotoxic Profiling of Annotated Libraries Using Quantitative High-Throughput Screening (AID 1296008); settings: Five cell lines viability, CellTiter-Glo ATP luminescence, 48-72 h; max response: stronger effect = lower value; also: nearly all actives have a fitted effect of over 60% in size
# Method in brief: as §1
# HACAT [3] = assay: qHTS assay to identify novel small-molecules to repurpose for Merkel cell carcinoma treatment (AID 1296009); settings: MCC and control cell lines, CellTiter-Glo viability, 72 h; at 44.8 µM (top of the series) unless noted; also: nearly all actives have a fitted effect of over 60% in size
# Method in brief: as §2
# NIH3T3 [4] = assay: as above; settings: MCC and control cell lines, CellTiter-Glo viability, 72 h; at 44.8 µM (top of the series) unless noted
# Method in brief: as §2
# Potency is read from the fitted curve at half-maximal effect.
smiles,measurement,setting,value
CN(C)CCCC1(c2ccc(F)cc2)OCc2cc(C#N)ccc21 (centres undefined),max response,CRL-7250,-4.07% (inactive)
same,max response,HEK293,-24.9% (inactive)
same,max response,HaCat [1],-6.25% (inactive) and -3.5% (inactive)
same,max response,NIH3T3 [2],-3.81% (inactive) and 4.08% (inactive)
same,Potency,MCC-13,inactive
same,Potency,MCC-26,inactive
same,Potency,MKL-1,inactive
same,Potency,MKL-2,inactive
same,Potency,UISO,inactive
same,Potency,WaGa,inactive
same,Potency,C33A,inactive
same,Potency,CAOV3,inactive
O=C(O)c1cc(=O)c2c(OCC(O)COc3cccc4oc(C(=O)O)cc(=O)c34)cccc2o1,Potency,TAB109,inactive
same,Potency,TAB113,inactive
same,Potency,TAB165,inactive
same,Potency,W2,inactive
same,Potency,C33A,inactive
same,Potency,CAOV3,inactive
CC(C)CC(=O)N[C@H](C(=O)N[C@H](C(=O)N[C@@H](CC(C)C)[C@@H](O)CC(=O)N[C@@H](C)C(=O)N[C@@H](CC(C)C)[C@@H](O)CC(=O)O)C(C)C)C(C)C (Isovaleryl-VV[Sta]A[Sta]-OH),max response,CRL-7250,0.655% (inactive)
same,max response,HEK293,-5.42% (inactive)
same,max response,KB-3-1,15.7% (inactive) and 7.23% (inactive)
same,max response,NIH3T3 [2],0.118% (inactive)
same,Potency,MCC-13,inactive
same,Potency,MCC-26,inactive
same,Potency,MKL-1,inactive
same,Potency,MKL-2,inactive
same,Potency,UISO,inactive
same,Potency,WaGa,inactive
same,Potency,C33A,inactive
CCCCC(CC)COC(=O)C(C#N)=C(c1ccccc1)c1ccccc1 (centres undefined),Potency,TAB165,8.91 µM (active)
same,Potency,W2,6.75 µM (active)
same,Potency,HEK293,18.8 µM (active)
same,max response,HaCat [1],-0.998% (inactive)
same,outcome,HaCat [1],inactive
same,max response,NIH3T3 [2],-1.9% (inactive)
same,outcome,NIH3T3 [2],inactive
same,outcome,HACAT [3],inactive
same,Potency,MCC-13,inactive
same,Potency,MCC-26,inactive
same,Potency,MKL-1,inactive
same,outcome,NIH3T3 [4],inactive
same,Potency,WaGa,inactive
same,Potency,C33A,inactive
same,Potency,CAOV3,inactive
O=c1cc(N2CCOCC2)oc2c(-c3ccccc3)cccc12,Potency,MCC-13,inactive
same,Potency,MCC-26,inactive
same,Potency,MKL-1,inactive
same,Potency,MKL-2,inactive
same,Potency,UISO,inactive
same,Potency,WaGa,inactive
NCCCCNCCCN,max response,CRL-7250,-45.5% (inactive)
same,outcome,HaCat [1],inactive
same,max response,KB-3-1,1.33% (inactive)
same,outcome,HACAT [3],inactive
same,Potency,MCC-13,inactive
same,Potency,MCC-26,inactive
same,Potency,MKL-2,8.33 µM (active)
same,Potency,UISO,inactive
C=CCc1cc(OC)c(O)c(C(=O)NCCO)c1,Potency,TAB109,inactive
same,Potency,TAB113,inactive
same,Potency,TAB165,inactive
same,Potency,W2,inactive
same,max response,HEK293,-0.342% (inactive)
same,max response,HaCat [1],-2.64% (inactive)
same,outcome,HaCat [1],inactive
same,max response,KB-3-1,8.32% (inactive) and 9.16% (inactive)
same,max response,NIH3T3 [2],-1.28% (inactive) and -4.54% (inactive)
same,outcome,HACAT [3],inactive
same,Potency,MCC-13,inactive
same,Potency,MCC-26,inactive
same,Potency,MKL-1,inactive
same,Potency,MKL-2,inactive
same,Potency,UISO,inactive
same,Potency,WaGa,inactive
same,Potency,C33A,inactive
CCCCCCCCCCCCCCCCCCCCCCO,Potency,TAB109,inactive
same,Potency,TAB113,inactive
same,Potency,TAB165,inactive
same,Potency,W2,inactive
same,outcome,CRL-7250,inactive
same,max response,HEK293,1.6% (inactive)
same,max response,HaCat [1],4.38% (inactive)
same,outcome,NIH3T3 [2],inactive
same,Potency,MCC-13,inactive
same,Potency,MCC-26,inactive
same,Potency,MKL-1,inactive
same,Potency,MKL-2,inactive
same,outcome,NIH3T3 [4],inactive
same,Potency,UISO,inactive
same,Potency,WaGa,inactive
Nc1nc(N)c(N=O)c(OCC2CCCCC2)n1,Potency,CRL-7250,14.8 µM (active)
same,max response,HaCat [1],-17.6% (inactive)
same,Potency,NIH3T3 [2],16.6 µM (active)
same,Potency,MCC-26,inactive
NC(=NCc1ccccc1)NC(=O)c1nc(Cl)c(N)nc1N,max response,HEK293,-5.25% (inactive)
same,outcome,HaCat [1],inactive; activator
same,max response,KB-3-1,-6.74% (inactive)
same,max response,NIH3T3 [2],3.69% (inactive)
same,outcome,HACAT [3],inactive; activator
same,Potency,MCC-13,inactive
same,Potency,MCC-26,inactive
same,Potency,MKL-1,inactive
same,Potency,UISO,inactive
same,Potency,WaGa,inactive
O=C1c2ccccc2-c2n[nH]c3cccc1c23,Potency,TAB109,inactive
same,Potency,TAB113,inactive
same,Potency,TAB165,inactive
same,max response,KB-3-1,-0.484% (inactive)
same,Potency,MCC-13,inactive
same,Potency,MCC-26,inactive
same,Potency,MKL-1,3.32 µM (active)
same,Potency,WaGa,2.64 µM (active)
CCCc1cc(=O)[nH]c(=S)[nH]1,Potency,TAB109,inactive
same,Potency,TAB113,inactive
same,Potency,TAB165,inactive
same,Potency,W2,inactive
same,max response,CRL-7250,1.74% (inactive) and -1.3% (inactive)
same,max response,HEK293,2.66% (inactive)
same,max response,KB-3-1,0.476% (inactive)
same,outcome,KB-3-1,inactive
same,outcome,NIH3T3 [2],inactive; activator
same,Potency,MCC-13,inactive
same,Potency,MCC-26,inactive
same,Potency,MKL-1,inactive
same,Potency,MKL-2,inactive
same,outcome,NIH3T3 [4],inactive; activator
same,Potency,UISO,inactive
same,Potency,WaGa,inactive and 18.7 µM (active)
same,Potency,C33A,inactive
same,Potency,CAOV3,inactive
COCCCN1CCC(NC(=O)c2cc(Cl)c(N)c3c2OCC3)CC1,Potency,C33A,inactive
same,Potency,CAOV3,inactive
C=C(c1ccc(C(=O)O)cc1)c1cc2c(cc1C)C(C)(C)CCC2(C)C,Potency,TAB109,inactive
same,Potency,TAB113,inactive
same,Potency,TAB165,inactive
same,Potency,C33A,inactive
same,Potency,CAOV3,inactive
CCc1nc(N)nc(N)c1-c1ccc(Cl)cc1,Potency,TAB109,inactive
same,Potency,TAB113,inactive
same,Potency,TAB165,0.178 µM (active)
same,max response,CRL-7250,-18.3% (inactive)
same,Potency,HEK293,6.68 µM (active) and 18.7 µM (active)
same,max response,HaCat [1],3.72% (inactive)
same,Potency,NIH3T3 [2],8.41 µM (active) and 9.35 µM (active)
same,Potency,MCC-26,inactive
same,Potency,MKL-1,inactive
same,Potency,MKL-2,inactive
same,Potency,WaGa,11.9 µM (active)
same,Potency,C33A,5.01 µM (active)
same,Potency,CAOV3,inactive
Cc1cc(Cl)ccc1OCCCC(=O)NO,max response,CRL-7250,-2.51% (inactive)
same,max response,HaCat [1],3.7% (inactive)
same,Potency,MCC-13,inactive
same,Potency,MCC-26,inactive
same,Potency,MKL-1,14.8 µM (active)
CC[C@]1(O)C[C@H]2CN(CCc3c([nH]c4ccccc34)[C@@](C(=O)OC)(c3cc4c(cc3OC)N(C=O)[C@H]3[C@@](O)(C(=O)OC)[C@H](OC(C)=O)[C@]5(CC)C=CCN6CC[C@]43[C@@H]65)C2)C1,Potency,TAB109,2 µM (active)
same,Potency,TAB113,2.51 µM (active)
same,Potency,W2,0.338 µM (active)
same,Potency,CRL-7250,29.6 nM (active) and 211 nM (active)
same,Potency,HEK293,14.8 nM (active) and 150 nM (active)
same,outcome,HaCat [1],inactive
same,outcome,HACAT [3],inactive
same,Potency,MCC-13,209 nM (active) and 376 nM (active)
same,Potency,MCC-26,0.0469 µM (active)
same,Potency,MKL-1,9.3 nM (active) and 33.5 nM (active)
same,Potency,MKL-2,0.0119 µM (active)
same,Potency,UISO,3 nM (active) and 21.1 nM (active)
same,Potency,WaGa,3.3 nM (active) and 26.6 nM (active)
same,Potency,C33A,0.631 µM (active)

# — PubChem BioAssay (NCATS)
